Source: PubChem BioAssay
“And” between values parts separate entries of the source, which are not always exact repeats. Equal values may be shown once. Inconclusive results are not listed. The source made the active and inactive calls.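 The calls were made as follows, unless noted: active = compounds whose cell count with miR-34 switched on is under 0.7 times the count with it off; inactive = the rest.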

Assays:
[1] = viability loss with induced miR-34 in A549 – imaging, A549 dox-inducible miR-34, nuclei and caspase counts, primary screen (AID 1347080); conditions: A549 miR-34 inducible, Hoechst nuclei count, 48 h
[2] = galactose survival enhancers in mitochondrial complex I cybrids – cell-based, galactose medium, ATP luminescence, primary screen (AID 1645843;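 active = z-score of at least 1.8 in each of two replicates, scored against plate mean and spread of sample wells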;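 also: positive z means more ATP and so rescue of galactose-driven cybrid death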); conditions: complex I mutant cybrid cells, 72 h, stronger effect = higher value
[3] = compounds altering circadian rhythm period length – cell-based, LOPAC library, luminescence reporter (AID 2774; call rule not given here;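 also: values are relative to mean of DMSO wells on each plate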); conditions: circadian reporter cells, at 7 µM, actives lie on both sides
[4] = compounds altering viability of human ES cells (AID 493140; call rule not given here;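 also: cells exposed to compounds for four days before counting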); conditions: human embryonic stem cell survival screen; stronger effect = higher value
[5] = test system: Hepatitis C virus NS3 helicase; assay: blockers of NS3h binding to ssDNA – biochemical, fluorescence polarization, LOPAC1280 library, primary screen (AID 687035; in the data active = inhibition above about 37%); conditions: Purified HCV NS3 helicase, Cy5-dT15 ssDNA binding fluorescence polarization; stronger effect = higher value; concentration not given here
[6] = compounds altering Cy5-DNA-NS3h complex signal – biochemical, LOPAC1280, artefact control for HCV NS3 helicase inhibitor project (AID 687037; call rule not given here); conditions: Cy5-DNA-NS3h complex fluorescence interference counterscreen
[7] = target: ATP-dependent translocase ABCB1 (Homo sapiens) (UniProt P08183); assay: P-glycoprotein substrate transport blockade – cell-based (AID 377; in the data active = fluorescence slope change above about 50%); conditions: MDR1-expressing cells, fluorescent substrate accumulation slope; stronger effect = higher value; concentration not given here
[8] = P. berghei load reduction in hepatocytes – cell-based, HepG2, luciferase luminescence, HepG2 viability, primary screen (AID 624349; in the data active = parasite load remaining mostly below about 12%, no sharp cut-off; inactive = mostly above about 10%;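 also: 100% = mean of DMSO negative control wells on the same plate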); conditions: P. berghei liver stage in HepG2, luciferase luminescence, concentration not given here; parasite load remaining: stronger effect = lower value; viability: measured here: HepG2 viability without parasites
[9] = growth inhibition, single agent or in combination, cell-based, chromothripsis tumors, cisplatin or BGB combos (AID 1671449; in the data active = inhibition above about 80%;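 also: cells exposed for 96 hours; 0% = vehicle DMSO and 100% = killing by high DMSO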); conditions: LFS_MB_P medulloblastoma cells
[10] = growth inhibition, single agent and combos, cell-based, chromothripsis tumors, cisplatin or BGB combos (AID 1671450; in the data active = inhibition above about 80%;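 also: cells exposed to compound for four days; 0% = vehicle DMSO and 100% = cell killing by high DMSO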); conditions: HDN33 neuroblastoma cells, stronger effect = higher value
[11] = growth inhibition, single agents and combos, ICB984, cell-based, cisplatin or BGB combos, synergistic combos for chromothripsis tumors (AID 1671451; call rule not given here;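 also: cells exposed for 96 hours before readout; 0% = vehicle DMSO and 100% = killing by high DMSO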); conditions: ICB984 medulloblastoma cells, drug combinations, stronger effect = higher value
[12] = growth inhibition, single agents and combos, LFS_MB_1R, cell-based, cisplatin or BGB combos, synergistic combos for chromothripsis tumors (AID 1671452; in the data active = inhibition above about 80%;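 also: cells exposed for 96 hours before readout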); conditions: LFS_MB_1R medulloblastoma cells, stronger effect = higher value
[13] = growth inhibition, single agents and combos, HTB85, cell-based, BGB or cisplatin IC20 combos, synergistic combos for chromothripsis tumors (AID 1671453; in the data active = inhibition above about 80%;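 also: cells exposed for 96 hours before readout; 0% = vehicle DMSO and 100% = high DMSO killing control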); conditions: HTB85 osteosarcoma cells, drug combinations, at 0.5 µM, stronger effect = higher value
[14] = stronger effect = lower value, cell number ratio, induced over uninduced
[15] = measured here: relative caspase fold change +Dox/-Dox
[16] = measured here: total cells with miR-34 induction, stronger effect = lower value
[17] = measured here: total cells without miR-34 induction
[18] = measured here: combination with BGB IC40, at 0.05 µM

Sequence of ATP-dependent translocase ABCB1 (Homo sapiens) (P08183 whole entry, looked up): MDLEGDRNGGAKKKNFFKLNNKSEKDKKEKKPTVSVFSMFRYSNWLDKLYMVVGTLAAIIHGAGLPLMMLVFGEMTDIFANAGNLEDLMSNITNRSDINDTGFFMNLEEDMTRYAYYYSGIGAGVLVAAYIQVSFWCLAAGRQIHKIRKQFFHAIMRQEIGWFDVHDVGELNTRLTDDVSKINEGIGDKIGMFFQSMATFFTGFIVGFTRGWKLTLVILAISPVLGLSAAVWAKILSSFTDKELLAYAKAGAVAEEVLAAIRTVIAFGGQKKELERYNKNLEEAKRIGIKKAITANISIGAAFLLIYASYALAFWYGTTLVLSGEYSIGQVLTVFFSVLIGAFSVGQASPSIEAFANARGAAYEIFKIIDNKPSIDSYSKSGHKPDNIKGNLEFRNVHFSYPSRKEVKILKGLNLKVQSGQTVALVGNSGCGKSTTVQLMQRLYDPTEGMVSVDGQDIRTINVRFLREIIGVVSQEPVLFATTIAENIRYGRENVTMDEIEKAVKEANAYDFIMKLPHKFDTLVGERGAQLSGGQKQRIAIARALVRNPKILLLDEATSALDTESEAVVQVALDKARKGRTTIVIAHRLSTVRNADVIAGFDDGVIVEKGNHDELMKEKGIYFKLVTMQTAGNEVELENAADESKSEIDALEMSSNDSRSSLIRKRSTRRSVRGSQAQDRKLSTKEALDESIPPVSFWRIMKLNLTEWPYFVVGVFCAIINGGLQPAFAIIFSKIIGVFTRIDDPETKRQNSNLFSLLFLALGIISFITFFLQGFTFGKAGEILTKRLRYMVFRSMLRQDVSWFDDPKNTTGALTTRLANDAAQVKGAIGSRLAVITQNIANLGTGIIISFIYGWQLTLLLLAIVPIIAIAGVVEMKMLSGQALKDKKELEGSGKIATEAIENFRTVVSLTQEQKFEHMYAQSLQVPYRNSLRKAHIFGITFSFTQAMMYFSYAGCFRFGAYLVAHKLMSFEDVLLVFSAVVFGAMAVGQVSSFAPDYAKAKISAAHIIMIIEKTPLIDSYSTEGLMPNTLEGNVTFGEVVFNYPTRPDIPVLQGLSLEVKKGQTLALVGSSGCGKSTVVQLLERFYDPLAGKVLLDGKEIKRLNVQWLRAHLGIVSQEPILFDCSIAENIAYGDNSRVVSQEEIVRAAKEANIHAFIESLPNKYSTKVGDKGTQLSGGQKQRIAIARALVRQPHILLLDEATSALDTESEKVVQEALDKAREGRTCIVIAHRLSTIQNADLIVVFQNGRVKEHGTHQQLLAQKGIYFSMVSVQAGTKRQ

COC(=O)C[C@](O)(CCCC(C)(C)O)C(=O)OC1C(OC)=C[C@]23CCCN2CCc2cc4c(cc2C13)OCO4 (some centres undefined)
fold change [1, 14]: 0.85 (inactive) | fold change [1, 15]: 0.957 | cell count [1, 16]: 1590 | cell count [1, 17]: 1870 | z-score [2]: -1.86 (inactive)

CC(=O)[C@@]1(O)CCC2C3CC(C)C4=CC(=O)CC[C@]4(C)C3CC[C@@]21C (some centres undefined)
fold change [1, 14]: 0.817 (inactive) | fold change [1, 15]: 0.742 | cell count [1, 16]: 7720 | cell count [1, 17]: 9450 | z-score [2]: -0.04 (inactive)

C[C@]12CCC3c4ccc(O)cc4CCC3C1CCC2O (some centres undefined)
fold change [1, 14]: 1.11 (inactive) | fold change [1, 15]: 1.15 | cell count [1, 16]: 6850 | cell count [1, 17]: 6160 | z-score [2]: 0.465 (inactive)

C=C1C(=CC=C2CCC[C@@]3(C)C2CCC3C(C)C=CC(O)C2CC2)CC(O)CC1O (some centres undefined)
fold change [1, 14]: 1.02 (inactive) | fold change [1, 15]: 1.9 | cell count [1, 16]: 9990 | cell count [1, 17]: 9800 | z-score [2]: -1.44 (inactive)

CC(C)(C)NC(=O)C1CN(Cc2cccnc2)CCN1CC(O)CC(Cc1ccccc1)C(=O)NC1c2ccccc2CC1O (centres undefined)
fold change [1, 14]: 0.967 (inactive) | fold change [1, 15]: 1.5 | cell count [1, 16]: 9380 | cell count [1, 17]: 9700 | z-score [2]: 1.61 (inactive)

CCOC(=O)C12CC1/C(=N/O)c1ccccc1O2 (centres undefined)
period change [3]: -0.125 h (inactive) | fold change [1, 14]: 1.06 (inactive) | fold change [1, 15]: 2.7 | cell count [1, 16]: 9720 | cell count [1, 17]: 9140 | z-score [2]: 0.485 (inactive)

CCCCCC(O)c1cccc(OCc2ccc3ccccc3n2)c1 (centres undefined)
period change [3]: 0.015 h (inactive) | survival [4]: 78.8 (inactive) | inhibition [5]: 1% (inactive) | fluorescence ratio (interference) [6]: 0.9 (inactive) | fold change [1, 14]: 0.911 (inactive) and 0.978 (inactive) | fold change [1, 15]: 1.06 and 0.946 | cell count [1, 16]: 5590 and 5690 | cell count [1, 17]: 6140 and 5820

NC(=S)c1ccc[n+]([C@@H]2O[C@@H](COP(=O)([O-])OP(=O)(O)OC[C@H]3O[C@@H](n4cnc5c(N)ncnc54)C(OP(=O)(O)O)[C@H]3O)C(O)C2O)c1 (some centres undefined)
period change [3]: 0.055 h (inactive) | inhibition [5]: -5% (inactive) | fluorescence ratio (interference) [6]: 1 (inactive) | fold change [1, 14]: 0.943 (inactive) | fold change [1, 15]: 1.17 | cell count [1, 16]: 10100 | cell count [1, 17]: 10700 | z-score [2]: 0.57 (inactive)

COC(=O)C1=CO[C@@H](C)[C@H]2CN3CCc4c([nH]c5ccccc45)[C@@H]3C[C@H]12
fluorescence slope change [7]: 76.8% (active) | survival [4]: 10.5 (inactive) | parasite load remaining [8]: 108% (inactive) and 62.6% (inactive) | viability [8]: 97.4% and 74.1% | fold change [1, 14]: 0.773 (inactive) | fold change [1, 15]: 1.63 | cell count [1, 16]: 5880 | cell count [1, 17]: 7600

N=c1c[n+](N2CCOCC2)[n-]o1
period change [3]: 0.03 h (inactive) | inhibition [5]: -1% (inactive) and -5% (inactive) | fluorescence ratio (interference) [6]: 1 (inactive) | fold change [1, 14]: 1 (inactive) and 0.984 (inactive) | fold change [1, 15]: 2.22 and 1.55 | cell count [1, 16]: 10300 and 10500 | cell count [1, 17]: 10300 and 10700 | z-score [2]: -0.02 (inactive) and 0.005 (inactive)

N.N.N.N.N.N.N.N.N.N.N.N.N.N.O.O.[Cl-].[Cl-].[Cl-].[Cl-].[Cl-].[Cl-].[Ru+4].[Ru+5].[Ru+5]
period change [3]: 0.18 h (inactive) | inhibition [5]: -98% (inactive) | fluorescence ratio (interference) [6]: 0 (active) | fold change [1, 14]: 1.03 (inactive) | fold change [1, 15]: 0.871 | cell count [1, 16]: 10700 | cell count [1, 17]: 10400 | z-score [2]: -0.735 (inactive)

CCC[C@@H]1C[C@@H](C(=O)N[C@@H]([C@H]2O[C@H](SC)[C@H](O)[C@@H](O)[C@@H]2O)[C@@H](C)O)N(C)C1
parasite load remaining [8]: 53.4% (inactive) and 46.6% (inactive) | viability [8]: 129% and 47.8% | fold change [1, 14]: 0.982 (inactive) and 0.853 (inactive) | fold change [1, 15]: 0.967 and 1.36 | cell count [1, 16]: 11000 and 8020 | cell count [1, 17]: 11200 and 9400 | z-score [2]: 1.21 (inactive)

O=C(O)CCC/C=C\C[C@@H]1[C@@H](/C=C/[C@H](O)C2Cc3ccccc3C2)[C@@H](F)C[C@@H]1O
period change [3]: -0.195 h (inactive) | inhibition [5]: -2% (inactive) | fluorescence ratio (interference) [6]: 1 (inactive) | fold change [1, 14]: 0.962 (inactive) and 0.866 (inactive) | fold change [1, 15]: 1.71 and 1.08 | cell count [1, 16]: 9120 and 5490 | cell count [1, 17]: 9480 and 6340 | z-score [2]: 0.805 (inactive)

NC(N)=[N+]1CCc2ccccc2C1
period change [3]: -0.15 h (inactive) | inhibition [5]: -1% (inactive) | fluorescence ratio (interference) [6]: 1.1 (inactive) | fold change [1, 14]: 1.01 (inactive) | fold change [1, 15]: 1.06 | cell count [1, 16]: 8570 | cell count [1, 17]: 8500 | z-score [2]: -0.075 (inactive)

COc1c(N2CC3CCCNC3C2)c(F)cc2c(=O)c(C(=O)O)cn(C3CC3)c12 (centres undefined)
fold change [1, 14]: 0.906 (inactive) | fold change [1, 15]: 1.2 | cell count [1, 16]: 9060 | cell count [1, 17]: 10000 | z-score [2]: 0.965 (inactive) | inhibition ([9]; at 0.5 µM, stronger effect = higher value): 79.9% (inactive) and -20.5% (inactive) | inhibition ([9]; measured here: combination with BGB IC20, at 0.005 µM): -24.3% and -13.6% | inhibition ([9]; measured here: combination with BGB IC40, at 0.005 µM): -13.7% and -15.3% | inhibition [9, 18]: -23.7% and -12.1% | inhibition ([9]; measured here: combination with cisplatin, at 0.5 µM, stronger effect = higher value): 118% and -28.2% | inhibition ([9]; measured here: combination with cisplatin, at 5 µM, stronger effect = higher value): -54.4% and -21.2% | inhibition ([10]; BGB combo, at 5 µM): 16.5% and -16.1% | inhibition ([10]; at 0.5 µM): -17.5% (inactive) and 7.5% (inactive) | inhibition ([10]; cisplatin combo, at 5 µM): -9.22% and 17.7% | inhibition ([10]; measured here: with BGB IC20 combination, at 0.5 µM): -4.15% and 11.4% | inhibition ([10]; measured here: with cisplatin IC20 combination, at 0.5 µM): -25.5% and 15.3% | inhibition ([10]; single agent, at 5 µM): 17.2% and 9.26% | inhibition ([11]; BGB IC20 combo, at 0.005 µM): -0.325% and -11.1% | inhibition ([11]; BGB IC40 combo, at 0.005 µM): -5.95% and -17.1% | inhibition ([11]; BGB IC40 combo, at 0.05 µM): -19.5% and -21.1% | inhibition ([11]; at 0.5 µM): -10.7% (inactive) and -20.7% (inactive) | inhibition ([11]; cisplatin combo, at 0.05 µM): -23.8% and -21.1% | inhibition ([11]; cisplatin combo, at 0.5 µM): -1.29% and -29.2% | inhibition ([11]; cisplatin combo, at 5 µM): -29.8% and -8.73% | inhibition ([11]; measured here: 5 uM single agent, at 5 µM): -4.57% and 0.836% | inhibition ([12]; at 0.5 µM): -18.3% (inactive) and -14.3% (inactive) | inhibition [12, 18]: -0.314% and -2.89% | inhibition ([12]; measured here: combination with cisplatin, at 0.5 µM): -10.2% and 25.8% | inhibition ([12]; measured here: combination with cisplatin, at 5 µM): -57.1% and -57% | inhibition [13]: -1.92% (inactive) and -17.4% (inactive)
